# From the supplement of paper PMC7184167
# Where a name gives a salt, the structure may show the parent alone.
# Tested on: replication-induced senescent mouse newborn dermal fibroblasts (NBF)
# Assay: relative cell viability of senescent cells (fraction); higher = less killing of senescent cells
# Conditions: 1 µM; 3 days
# Description: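 Replication-induced senescent newborn mouse skin fibroblasts (NBFs) in 24-well plates were treated with a Selleck FDA-approved drug library at 1 µM for 3 days.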
row,Structure (SMILES),relative cell viability
1,CCOc1cc2ncc(C#N)c(Nc3ccc(F)c(Cl)c3)c2cc1NC(=O)/C=C/CN(C)C [Pelitinib (EKB-569)],1.01
2,NC(=O)N1c2ccccc2C=Cc2ccccc21 [Carbamazepine],0.859
3,COC(=O)c1ccc2c(C(=Nc3ccc(N(C)C(=O)CN4CCN(C)CC4)cc3)c3ccccc3)c(O)[nH]c2c1 [Nintedanib (BIBF 1120)],1.01
4,CC(C)Cc1ccc(C(C)C(=O)O)cc1 (stereo not given) [Ibuprofen],0.765
5,CCN(CC)C(=S)SSC(=S)N(CC)CC [Disulfiram],1.13
6,CC(=O)O[C@H]1C(=O)[C@@]2(C)[C@H]([C@H](OC(=O)c3ccccc3)[C@]3(O)C[C@H](OC(=O)[C@H](O)[C@@H](NC(=O)c4ccccc4)c4ccccc4)C(C)=C1C3(C)C)[C@]1(OC(C)=O)CO[C@@H]1C[C@@H]2O [Paclitaxel],0.398
7,C[C@H](Cn1cnc2c(N)ncnc21)OCP(=O)(O)O [Tenofovir],0.893
8,Cn1cc(CNCC2CCN(c3ncc(C(=O)NO)cn3)CC2)c2ccccc21,0.757
9,C[C@]12C=CC(=O)C=C1CC[C@@H]1[C@@H]2C(=O)C[C@@]2(C)[C@H]1CC[C@]2(O)C(=O)CO [Prednisone],0.875
10,CCC(=O)OCC(=O)[C@@]1(OC(=O)CC)[C@@H](C)C[C@H]2[C@@H]3CCC4=CC(=O)C=C[C@]4(C)[C@@]3(F)[C@@H](O)C[C@@]21C [Betamethasone Dipropionate],0.902
11,Cn1ccnc1S [Methimazole],0.994
12,CN(C)C/C=C/C(=O)Nc1cc2c(Nc3ccc(F)c(Cl)c3)ncnc2cc1O[C@H]1CCOC1 [Afatinib (BIBW2992)],0.539
13,CN1CCC(=C2c3ccccc3CCc3sccc32)CC1 [Pizotifen Malate],0.0212
14,CCC[C@H](NC(=O)[C@@H]1[C@H]2CCC[C@H]2CN1C(=O)[C@@H](NC(=O)[C@@H](NC(=O)c1cnccn1)C1CCCCC1)C(C)(C)C)C(=O)C(=O)NC1CC1 [Telaprevir (VX-950)],0.411
15,CC(C)(C)c1cc(NC(=O)Nc2ccc(-c3cn4c(n3)sc3cc(OCCN5CCOCC5)ccc34)cc2)no1 [Quizartinib (AC220)],0.955
16,NS(=O)(=O)Cc1noc2ccccc12 [Zonisamide],1.11
17,Cc1ccnc2c1NC(=O)c1cccnc1N2C1CC1 [Nevirapine],1.02
18,COc1cc(/C=C/C(=O)CC(=O)/C=C/c2ccc(O)c(OC)c2)ccc1O [Curcumin],0.768
19,C#CCC(Cc1cnc2nc(N)nc(N)c2n1)c1ccc(C(=O)N[C@@H](CCC(=O)O)C(=O)O)cc1 (stereo not given in full) [Pralatrexate],0.863
20,CO[C@H]1/C=C/O[C@@]2(C)Oc3c(C)c(O)c4c(O)c(c(/C=N/N5CCN(C)CC5)c(O)c4c3C2=O)NC(=O)/C(C)=C\C=C\[C@H](C)[C@H](O)[C@@H](C)[C@@H](O)[C@@H](C)[C@H](OC(C)=O)[C@@H]1C [Rifampin],1.11

row,Structure (SMILES),relative cell viability
1,O=C(Nc1cccc2c(=O)cc(-c3nnn[nH]3)oc12)c1ccc(OCCCCc2ccccc2)cc1 [Pranlukast],1.01
2,CCN(CC)CCNC(=O)c1c(C)[nH]c(/C=C2\C(=O)Nc3ccc(F)cc32)c1C [Sunitinib Malate],1.1
3,O=C(C1CCCCC1)N1CC(=O)N2CCc3ccccc3C2C1 (stereo not given) [Praziquantel],1.07
4,COCCc1ccc(OCC(O)CNC(C)C)cc1 (stereo not given) [Metoprolol Tartrate],1.1
5,COC(=O)C1=C(C)NC(C)=C(C(=O)OC(C)C)C1c1cccc2nonc12 (stereo not given) [Isradipine],0.977
6,COC(=O)N[C@H](C(=O)N[C@@H](Cc1ccccc1)[C@@H](O)CN(Cc1ccc(-c2ccccn2)cc1)NC(=O)[C@@H](NC(=O)OC)C(C)(C)C)C(C)(C)C [Atazanavir Sulfate],0.988
7,Clc1ccccc1C(c1ccccc1)(c1ccccc1)n1ccnc1 [Clotrimazole],1.01
8,COc1ccc2cc([C@H](C)C(=O)O)ccc2c1 [Naproxen Sodium],0.686
9,CO[C@H]1C[C@@H]2CC[C@@H](C)[C@@](O)(O2)C(=O)C(=O)N2CCCC[C@H]2C(=O)O[C@H]([C@H](C)C[C@@H]2CC[C@@H](O)[C@H](OC)C2)CC(=O)[C@H](C)/C=C(\C)[C@@H](O)[C@@H](OC)C(=O)[C@H](C)C[C@H](C)/C=C/C=C/C=C/1C [Rapamycin (Sirolimus)],0.735
10,CC1(C)O[C@@H]2C[C@H]3[C@@H]4CCC5=CC(=O)C=C[C@]5(C)[C@@]4(F)[C@@H](O)C[C@]3(C)[C@]2(C(=O)CO)O1 [Triamcinolone Acetonide],1.02
11,C[C@](N)(Cc1ccc(O)c(O)c1)C(=O)O [Methyldopa],0.971
12,N#C[C@@H]1C[C@@H]2C[C@@H]2N1C(=O)[C@@H](N)C12CC3CC(CC(O)(C3)C1)C2 [Saxagliptin],0.999
13,COc1cc2c(Oc3ccc4[nH]c(C)cc4c3F)ncnc2cc1OCCCN1CCCC1 [Cediranib (AZD2171)],0.269
14,CC(=O)O[C@@]12CO[C@@H]1C[C@H](O)[C@@]1(C)C(=O)[C@H](O)C3=C(C)[C@@H](OC(=O)[C@H](O)[C@@H](NC(=O)OC(C)(C)C)c4ccccc4)C[C@@](O)([C@@H](OC(=O)c4ccccc4)[C@H]21)C3(C)C [Docetaxel],0.565
15,N=C(N)NC(=N)N1CCOCC1 [Moroxydine HCl],0.965
16,COC(=O)[C@H](c1ccccc1Cl)N1CCc2sccc2C1 [Clopidogrel],0.983
17,CCc1cc(C(N)=S)ccn1 [Ethionamide],0.932
18,CN(C/C=C/C#CC(C)(C)C)Cc1cccc2ccccc12 [Terbinafine],0.403
19,CC(C(=O)O)c1ccc(C(=O)c2cccs2)cc1 (stereo not given) [Suprofen],0.929
20,C[C@H](N[C@@H](CCc1ccccc1)C(=O)O)C(=O)N1CCC[C@H]1C(=O)O [Enalaprilat Dihydrate],0.862
